Data taken from PubChem BioAssay.

test: blockers of cytochrome c efflux from mitochondria – biochemical, purified mitochondria (AID 1603); settings: stronger effect = lower value;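 also: mouse liver mitochondria challenged with calcium chloride; signal normalized to the plate average as 100%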

Q: Which cytochrome c release ratio does the source give for `O=C1CC[C@@]2(O)[C@H]3Cc4ccc(O)c5c4C2(CCN3CC2CC2)[C@H]1O5` here?
A: 1.27

Q: For `C=C[C@H]1CN2CC[C@H]1C[C@@H]2[C@@H](OC(=O)OCC)c1ccnc2ccc(OC)cc12`, which cytochrome c release ratio is on record?
A: 1.43

Q: For `NC1C[C@H]1c1ccccc1` (some centres undefined), which cytochrome c release ratio is on record?
A: 0.57

Q: Which cytochrome c release ratio does the source give for `C[C@@H]1O[C@@H](O[C@H]2C[C@@H](O)[C@]3(CO)C4C(CC[C@]3(O)C2)[C@@]2(O)CC[C@H](C3=CC(=O)OC3)[C@@]2(C)C[C@H]4O)[C@H](O)[C@H](O)[C@H]1O` (some centres undefined) here?
A: 1.01

Q: Which cytochrome c release ratio does the source give for `CC1[C@H](C)OC(=O)CC(O)CC(O)CC(O)CCC(O)C(O)C[C@]2(O)CC(O)C(C(=O)O)C(CC(OC3O[C@H](C)[C@@H](O)[C@H](N)[C@@H]3O)/C=C/C=C/C=C/C=C/CC/C=C/C=C/[C@H](C)[C@H]1O)O2` (some centres undefined) here?
A: 0.93

Q: For `C[N+](C)(C)CC(=O)[O-]`, which cytochrome c release ratio is on record?
A: 1.34

Q: Which cytochrome c release ratio does the source give for `C#CC1(O)CCC2C3CCC4=CC(=O)CCC4(C)C3CCC21C` (centres undefined) here?
A: 0.95

Q: For `CCC(=O)O[C@H]1CCC2C3CCC4=CC(=O)CC[C@]4(C)C3CC[C@@]21C` (some centres undefined), which cytochrome c release ratio is on record?
A: 0.85

Q: With `CCN1C[C@@]2(COC)C3[C@@H](OC)[C@H]4[C@@H]1[C@]3(C(OC)C[C@H]2O)C1C[C@@]2(O)[C@H](OC(=O)c3ccccc3)C1[C@]4(OC(C)=O)[C@@H](O)[C@@H]2OC` (some centres undefined) as the molecule, how does the cytochrome c release ratio read?
A: 0.91

Q: For `C=CCN1CC[C@]23c4c5ccc(O)c4OC2C(=O)CC[C@@]3(O)[C@H]1C5` (some centres undefined), which cytochrome c release ratio is on record?
A: 1.12

Q: For `N#CC(O[C@@H]1O[C@H](CO[C@@H]2O[C@H](CO)[C@@H](O)[C@H](O)[C@H]2O)[C@@H](O)[C@H](O)[C@H]1O)c1ccccc1` (some centres undefined), which cytochrome c release ratio is on record?
A: 1.2

Q: For `Oc1ccc2c3c1OC1[C@@H](O)CC[C@@]4(O)[C@@H](C2)N(CC2CCC2)CC[C@]314` (some centres undefined), which cytochrome c release ratio is on record?
A: 0.87

Q: Which cytochrome c release ratio does the source give for `C=C[C@H]1CN2CC[C@H]1C[C@@H]2[C@H](O)c1ccnc2ccccc12` here?
A: 0.96

test: polyglutamine aggregate formation blockers (AID 1604); settings: polyglutamine-induced protein aggregation inhibition assay; stronger effect = higher value; tested at 2.5 µM

Q: For `O=C1CC[C@@]2(O)[C@H]3Cc4ccc(O)c5c4C2(CCN3CC2CC2)[C@H]1O5`, which inhibition of aggregation is on record?
A: 61.5%

Q: For `C=C[C@H]1CN2CC[C@H]1C[C@@H]2[C@@H](OC(=O)OCC)c1ccnc2ccc(OC)cc12`, which inhibition of aggregation is on record?
A: 70.5%

Q: With `NC1C[C@H]1c1ccccc1` (some centres undefined) as the molecule, how does the inhibition of aggregation read?
A: -4.08%

Q: For `C[C@@H]1O[C@@H](O[C@H]2C[C@@H](O)[C@]3(CO)C4C(CC[C@]3(O)C2)[C@@]2(O)CC[C@H](C3=CC(=O)OC3)[C@@]2(C)C[C@H]4O)[C@H](O)[C@H](O)[C@H]1O` (some centres undefined), which inhibition of aggregation is on record?
A: 75%

Q: Which inhibition of aggregation does the source give for `CC1[C@H](C)OC(=O)CC(O)CC(O)CC(O)CCC(O)C(O)C[C@]2(O)CC(O)C(C(=O)O)C(CC(OC3O[C@H](C)[C@@H](O)[C@H](N)[C@@H]3O)/C=C/C=C/C=C/C=C/CC/C=C/C=C/[C@H](C)[C@H]1O)O2` (some centres undefined) here?
A: 30.3%

Q: For `C[N+](C)(C)CC(=O)[O-]`, which inhibition of aggregation is on record?
A: 61.8%

Q: Which inhibition of aggregation does the source give for `C#CC1(O)CCC2C3CCC4=CC(=O)CCC4(C)C3CCC21C` (centres undefined) here?
A: 63.6%

Q: With `CCC(=O)O[C@H]1CCC2C3CCC4=CC(=O)CC[C@]4(C)C3CC[C@@]21C` (some centres undefined) as the molecule, how does the inhibition of aggregation read?
A: 35.3%

Q: For `CCN1C[C@@]2(COC)C3[C@@H](OC)[C@H]4[C@@H]1[C@]3(C(OC)C[C@H]2O)C1C[C@@]2(O)[C@H](OC(=O)c3ccccc3)C1[C@]4(OC(C)=O)[C@@H](O)[C@@H]2OC` (some centres undefined), which inhibition of aggregation is on record?
A: 65.4%

Q: For `C=CCN1CC[C@]23c4c5ccc(O)c4OC2C(=O)CC[C@@]3(O)[C@H]1C5` (some centres undefined), which inhibition of aggregation is on record?
A: 68.2%

Q: With `N#CC(O[C@@H]1O[C@H](CO[C@@H]2O[C@H](CO)[C@@H](O)[C@H](O)[C@H]2O)[C@@H](O)[C@H](O)[C@H]1O)c1ccccc1` (some centres undefined) as the molecule, how does the inhibition of aggregation read?
A: 36.6%

Q: With `Oc1ccc2c3c1OC1[C@@H](O)CC[C@@]4(O)[C@@H](C2)N(CC2CCC2)CC[C@]314` (some centres undefined) as the molecule, how does the inhibition of aggregation read?
A: 52.2%

Q: For `C=C[C@H]1CN2CC[C@H]1C[C@@H]2[C@H](O)c1ccnc2ccccc12`, which inhibition of aggregation is on record?
A: -10.6%

test: glutamate transport activators, MN-1 cells, MN-1 cell line (AID 1612); settings: MN-1 motor neuron cells, stronger effect = higher value;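 also: tested at 1 µM final; 0% = mean of DMSO vehicle wells on each plate; positive means more glutamate uptake than control and negative means less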

Q: For `O=C1CC[C@@]2(O)[C@H]3Cc4ccc(O)c5c4C2(CCN3CC2CC2)[C@H]1O5`, which glutamate uptake change is on record?
A: 10.7%

Q: With `C=C[C@H]1CN2CC[C@H]1C[C@@H]2[C@@H](OC(=O)OCC)c1ccnc2ccc(OC)cc12` as the molecule, how does the glutamate uptake change read?
A: 9.82%

Q: Which glutamate uptake change does the source give for `NC1C[C@H]1c1ccccc1` (some centres undefined) here?
A: 0.89%

Q: With `C[C@@H]1O[C@@H](O[C@H]2C[C@@H](O)[C@]3(CO)C4C(CC[C@]3(O)C2)[C@@]2(O)CC[C@H](C3=CC(=O)OC3)[C@@]2(C)C[C@H]4O)[C@H](O)[C@H](O)[C@H]1O` (some centres undefined) as the molecule, how does the glutamate uptake change read?
A: -21.6%

Q: For `CC1[C@H](C)OC(=O)CC(O)CC(O)CC(O)CCC(O)C(O)C[C@]2(O)CC(O)C(C(=O)O)C(CC(OC3O[C@H](C)[C@@H](O)[C@H](N)[C@@H]3O)/C=C/C=C/C=C/C=C/CC/C=C/C=C/[C@H](C)[C@H]1O)O2` (some centres undefined), which glutamate uptake change is on record?
A: 9.44%

Q: With `C[N+](C)(C)CC(=O)[O-]` as the molecule, how does the glutamate uptake change read?
A: 21.6%

Q: For `C#CC1(O)CCC2C3CCC4=CC(=O)CCC4(C)C3CCC21C` (centres undefined), which glutamate uptake change is on record?
A: 12.9%

Q: With `CCC(=O)O[C@H]1CCC2C3CCC4=CC(=O)CC[C@]4(C)C3CC[C@@]21C` (some centres undefined) as the molecule, how does the glutamate uptake change read?
A: 14.3%

Q: Which glutamate uptake change does the source give for `CCN1C[C@@]2(COC)C3[C@@H](OC)[C@H]4[C@@H]1[C@]3(C(OC)C[C@H]2O)C1C[C@@]2(O)[C@H](OC(=O)c3ccccc3)C1[C@]4(OC(C)=O)[C@@H](O)[C@@H]2OC` (some centres undefined) here?
A: 9.78%

Q: For `C=CCN1CC[C@]23c4c5ccc(O)c4OC2C(=O)CC[C@@]3(O)[C@H]1C5` (some centres undefined), which glutamate uptake change is on record?
A: -6.41%

Q: Which glutamate uptake change does the source give for `N#CC(O[C@@H]1O[C@H](CO[C@@H]2O[C@H](CO)[C@@H](O)[C@H](O)[C@H]2O)[C@@H](O)[C@H](O)[C@H]1O)c1ccccc1` (some centres undefined) here?
A: 14%

Q: With `Oc1ccc2c3c1OC1[C@@H](O)CC[C@@]4(O)[C@@H](C2)N(CC2CCC2)CC[C@]314` (some centres undefined) as the molecule, how does the glutamate uptake change read?
A: -2.6%

Q: For `C=C[C@H]1CN2CC[C@H]1C[C@@H]2[C@H](O)c1ccnc2ccccc12`, which glutamate uptake change is on record?
A: 4.38%
